Our source for the composite z-score, z-score and outcome values is PubChem BioAssay.

Assay [1] deals with XIP peptide (Xip251-270) binding. The assay can be described thus: XIP fragment 251-270 binding compounds – biochemical, small-molecule microarray, fluorescence 635/667 nm, 0.1 µg/mL protein, primary screen (AID 1182). The conditions noted are these: fluorescent protein binding, 635 nm, higher = more signal, called active from +8 up or from −8 down.
Another assay concerns XIP peptide (Xip251-270). The assay can be described thus: compounds binding XIP fragment 251-270 – biochemical, small-molecule microarray, fluorescence 635/667 nm, 0.5 µg/mL protein, primary screen (AID 1183). The following applies: fluorescence 635 nm, higher = more signal.
Assay [2] is described as follows: blood-stage malaria parasite viability loss – strain 3D7, DAPI fluorescence, 100 nL, primary screen (AID 1184).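 Further: parasites grown inside human red blood cells in medium with human serum.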 The conditions noted are these: P. falciparum 3D7 growth, 3 d, higher = more signal.
In assay [3] the target is Homeobox protein Hox-A13 (Mus musculus) (UniProt Q62424). Briefly: disruptors of Hoxa13 oligonucleotide interaction – biochemical, fluorescence polarization, labeled oligonucleotide, primary screen (AID 1185). The conditions noted are these: Hoxa13:DNA binding, 15 min, higher = more signal, called active from +8 up or from −8 down.
Chain of Homeobox protein Hox-A13 (Mus musculus) (Q62424 whole entry, looked up): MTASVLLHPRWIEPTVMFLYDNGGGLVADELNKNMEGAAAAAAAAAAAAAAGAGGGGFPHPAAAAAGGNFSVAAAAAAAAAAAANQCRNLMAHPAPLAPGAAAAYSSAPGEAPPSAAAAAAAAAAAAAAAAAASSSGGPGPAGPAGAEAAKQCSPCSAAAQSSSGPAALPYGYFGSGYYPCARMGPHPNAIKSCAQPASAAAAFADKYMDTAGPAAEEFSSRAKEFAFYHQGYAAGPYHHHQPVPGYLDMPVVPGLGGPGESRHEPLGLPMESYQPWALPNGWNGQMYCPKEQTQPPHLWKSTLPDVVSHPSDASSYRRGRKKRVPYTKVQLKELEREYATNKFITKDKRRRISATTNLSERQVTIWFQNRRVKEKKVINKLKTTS
Assay [4] is described as follows: blockers of DNA damage checkpoint Chk1 activation – imaging, HeLa, hydroxyurea, phospho-Chk1 antibody, percent positive cells, primary screen (AID 1186). The following applies: hydroxyurea-induced phospho-Chk1 immunofluorescence imaging, higher = more signal.
Assay [5] in a line: blockers of DNA damage checkpoint Chk1 activation – imaging, HeLa, hydroxyurea, phospho-Chk1 nuclear intensity, primary screen (AID 1187). The conditions noted are these: hydroxyurea-induced phospho-Chk1 immunofluorescence imaging, higher = more signal.
Assay [6] can be described thus: fungal growth arrest, C. neoformans – Alamar Blue, cherry-picks, dose response (AID 686998;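 active means falling signal with fitted half-maximal potency no higher than twice the top valid tested dose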). The following applies: Cryptococcus neoformans growth, 24 h; series mostly up to 35 µM. (Alamar Blue is a resazurin reagent that responds to reducing activity.)
Assay [7] in a line: C. neoformans lysis by adenylate kinase leakage – AK release luminescence, cherry-picks, dose response (AID 687000;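 active means fitted dose curve reaches 40% lysis signal rise at or below the highest valid concentration tested for that sample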;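 further: luminescent detection of adenylate kinase leaking from lysed yeast; 0% = median neutral control signal and 100% = double that signal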). The following applies: 4 h, 100% = twice the neutral-control signal; series mostly up to 15 µM.
A short description of assay [8]: viability loss in HepG2 hepatoma cells – cell-based, cherry-picks, set 2, cytotoxicity control, dose response (AID 687002;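 active means a dose-response fit showing signal loss, with half-maximal concentration no higher than twice the top tested dose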). The following applies: ATP luminescence (CellTiter-Glo), 48 h; series mostly up to 26 µM.
A short description of assay [9]: viability loss in HeLa cells – cell-based, ATP luminescence, cherry-pick samples, cytotoxicity control, dose response (AID 687004;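 active means a fitted half-maximal concentration no higher than twice the top valid tested dose, with signal falling as cells die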;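 further: 0% = neutral control median and -100% = staurosporine 10 µM control median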). The conditions noted are these: ATP luminescence (CellTiter-Glo), 48 h; series mostly up to 26 µM. For orientation: In ATP-based viability assays light output follows the ATP content of the culture.

For some of these results: Potency and affinity values are given separately. Inconclusive results are not listed. Activity calls are given as the source filed them. Unless noted, how the calls were made is not given here.

In the case of `CC(C)[Si]1(C(C)C)O[C@@H](c2ccccc2)c2cc(C3CC3)nc(-c3ccc(Oc4ccccc4)cc3)c21`, the composite z-score in [1] was -0.732 (inactive); in the assay with XIP peptide (Xip251-270) it was -0.736. For the same compound, the z-score in [2] is -1.45; in [3] it was 0.0985 (inactive); in assay [4], -0.446 (inactive); in assay [5], 0.661 (inactive).

With `O=C1C[C@@](C(=O)NC2CC2)(c2ccc([N+](=O)[O-])cc2)[C@@H](c2ccc(CO)cc2I)N1CC12CC3CC(CC(C3)C1)C2`, the figures for the composite z-score (in assay [1]; in the assay with XIP peptide (Xip251-270)) were 0.479 (inactive) and 0.687, respectively. The z-score is -1.29 in [2], -3.64 (inactive) in [3], -0.174 (inactive) in assay [4] and -0.372 (inactive) in assay [5].

Turning to `C=CCC(OC(C)=O)[C@@H]1[C@@H](N(Cc2cccc3ccccc23)C(=O)c2ccc(C)cc2)c2cc(OCCCO)ccc2N1C(=O)c1ccc(-c2ccccc2)cc1` (stereo partly specified), the results for the composite z-score (in [1]; in the assay with XIP peptide (Xip251-270)) were -0.115 (inactive) and 0.481, respectively. The z-score in assay [2] is -1.93; in [3] it was -0.128 (inactive); in assay [4], -0.35 (inactive); in [5] it was -0.844 (inactive).

Consider `COC(=O)c1ccc(C#CC(NP(=O)(c2ccccc2)c2ccccc2)c2ccccc2)cc1` (stereo unspecified), for which the composite z-score in assay [1] is 0.238 (inactive); in the assay on XIP peptide (Xip251-270) it was -0.0253. Further, the z-score in assay [2] is -0.253; in [3], -3.02 (inactive); in assay [4] it was -1.14 (inactive); in assay [5], -1.03 (inactive).

On to `COCCOC(=O)N1C(=O)[C@@]2(c3cc(C#CC4=CCCCC4)ccc31)[C@H](C(=O)NC[C@H](O)c1ccccc1)[C@H]1C(=O)O[C@H](c3ccccc3)[C@H](c3ccccc3)N1[C@@H]2c1ccc(OCCO)cc1`, for which the composite z-score in assay [1] is -0.361 (inactive); with XIP peptide (Xip251-270), 0.612. In addition, the z-score in assay [2] was -1.73; in assay [3] it was 2.05 (inactive); in [4], 0.0381 (inactive); in [5], 0.231 (inactive).

For `O=C1OCCC=C[C@H]2OC34C=CCN(Cc5ccccc5)C(=O)[C@H]3N(CCO)C(=O)[C@@H]4C12` (stereo partly specified), the composite z-score was -0.525 (inactive) in assay [1] and -1.24 with XIP peptide (Xip251-270). Moreover, the z-score in assay [2] was -1.92; in assay [3], -2.7 (inactive); in assay [4] it was -0.618 (inactive); in [5], -0.732 (inactive).

With `C=CCC1=C[C@H]2[C@H]([C@@H]3C=C[C@]2(CC=C)C(=O)[C@]32CO2)[C@@]2(CO2)C1=O`, the composite z-score was 1.7 (inactive) in assay [1] and -0.489 in the assay with XIP peptide (Xip251-270). Further, the z-score in assay [2] is -0.0419; in assay [3], -1.29 (inactive); in [4], -0.556 (inactive); in assay [5], -0.606 (inactive).

Regarding `COC(=O)C[C@H]1O[C@]2(C(=O)N(Cc3ccccc3)c3ccc(I)cc32)[C@@H](C)[C@@H]1[Si](C)(C)c1ccc(OC)cc1`, the composite z-score in assay [1] is -0.0923 (inactive); in the assay with XIP peptide (Xip251-270), -0.0988. The z-score in [2] was -3.07; in [3] it was 1.04 (inactive); in assay [4], -0.504 (inactive); in [5], -0.584 (inactive).

For `NC(=O)NCC#Cc1ccc2c(c1)[C@]1(C(=O)N2)[C@H](C(N)=O)[C@H]2C(=O)O[C@H](c3ccccc3)[C@H](c3ccccc3)N2[C@@H]1c1ccccc1OCCO`, the composite z-score in assay [1] is 0.212 (inactive); in the assay on XIP peptide (Xip251-270), 0.473. Further, the z-score in [2] was 0.257; in [3], -4.44 (inactive); in assay [4], 0.113 (inactive); in assay [5], 0.158 (inactive). In addition, the call in assay [6], in assay [7], in assay [8] and in assay [9] was inactive.

Consider `CCCCO[C@H]1C[C@H]2C(Br)=C[C@@]1(CO)C(=O)[C@]21CO1`, for which the composite z-score is -0.631 (inactive) in [1] and -0.329 in the assay on XIP peptide (Xip251-270). In addition, the z-score in [2] was 0.0951; in [3] it was -0.0157 (inactive); in assay [4], -0.407 (inactive); in assay [5] it was -0.291 (inactive).

Take `COc1ccc([Si](C)(C)[C@@H]2[C@@H](CC(=O)N(CCO)Cc3ccccc3)O[C@]3(C(=O)N(Cc4cccc(N5CCC5=O)c4)c4ccccc43)[C@H]2C)cc1`: the composite z-score is 1.09 (inactive) in assay [1] and 0.756 in the assay on XIP peptide (Xip251-270). In addition, the z-score was -2.5 in assay [2], -1.54 (inactive) in assay [3], -0.0556 (inactive) in assay [4] and -0.0513 (inactive) in assay [5].

In the case of `COc1ccc(-c2cc3c(c(-c4ccccc4)n2)[Si](C(C)C)(C(C)C)O[C@H]3c2ccccc2)cn1`, the composite z-score is 0.64 (inactive) in assay [1] and 0.559 in the assay with XIP peptide (Xip251-270). In addition, the z-score in [2] was -2.91; in [3], -2.23 (inactive); in [4], -0.317 (inactive); in assay [5] it was -0.344 (inactive).
